Screening results as filed in PubChem.
Rows were chosen to be rich in hits. Some 4% of all compounds tested hit in one or more screens of this group.
D1 antag: Antagonist of Human D 1 Dopamine Receptor: qHTS; HEK293 TREx D1 cells, calcium flux, dopamine EC80; hits give low values; activity change, negative = inhibition, % at 10 µM; 360,000 compounds, 3.2% hits; AID 504652, 2011; in the data active means activity change below about -30%; further: on the % scale 0 is the no-effect control and ±100 the full control effect
Target sequence (P21728 whole entry, looked up): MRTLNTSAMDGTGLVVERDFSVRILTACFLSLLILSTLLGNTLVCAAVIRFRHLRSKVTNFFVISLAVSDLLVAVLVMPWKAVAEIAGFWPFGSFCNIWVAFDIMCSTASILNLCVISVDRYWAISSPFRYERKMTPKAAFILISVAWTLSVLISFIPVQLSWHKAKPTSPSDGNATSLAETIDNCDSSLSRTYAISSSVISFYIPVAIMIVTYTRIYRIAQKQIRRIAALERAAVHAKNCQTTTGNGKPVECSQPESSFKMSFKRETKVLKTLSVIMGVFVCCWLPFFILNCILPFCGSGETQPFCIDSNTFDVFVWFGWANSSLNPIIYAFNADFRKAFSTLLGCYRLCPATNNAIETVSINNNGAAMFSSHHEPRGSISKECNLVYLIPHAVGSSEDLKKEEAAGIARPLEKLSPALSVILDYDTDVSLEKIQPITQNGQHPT
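Cells carrying a force-coupled, tetracycline-inducible human D1 receptor report calcium flux. Each well gets a 10 s baseline, compound with 180 s monitoring, then an EC80 dopamine stimulus with a second 180 s kinetic read.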
TRHR PAM: qHTS for Small Molecule Agonists and Allosteric Enhancers of Human TRH Receptor: Primary Screen for Enhancers | TRHR cells, fluo-8 calcium fluorescence, EC20 TRH enhancement | enhancement, % at 2 µM | 360,000 compounds, 0.66% hits | AID 493056, 2011; in the data active means enhancement above about 30%; further: 0% is about no effect
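Enhancer read-out: after compound pinning and an initial kinetic agonist-mode read, an EC20 of TRH (10 nM final) was injected and fluo-8 calcium signal (Ex 480/Em 530) followed at 1 s/cycle for 100 cycles in TRHR-expressing cells.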
Glioma ERSR ind: qHTS for Inducers of the Endoplasmic Reticulum Stress Response (ERSR) in Human Glioma: qHTS; U87-MG GRP78 promoter luciferase reporter, 16 h; Potency, µM, for the others: top-dose activation, usual class: activators; 420,000 compounds, 0.02% hits; active means well fitted activation curve with a large enough effect; further: potency means the concentration at half of the fitted maximal effect; series mostly up to about 76 µM; % of control where 0% means no effect; nearly all actives have a fitted effect of over 35% in size
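Stably transfected U87-MG human glioma cells carrying a GRP78-based luminescent sensor were seeded at 1000 cells/well, pin-dosed with compounds and incubated 16 h. Luciferase reagent was then added, and end-point luminescence was read after 10 min at room temperature.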
D1 ag: Allosteric Agonists of the Human D1 Dopamine Receptor: qHTS. D(1A) dopamine receptor (Homo sapiens), P21728. HEK293 T-REx D1 cells, calcium flux, agonist mode. activation, % at 2 µM. 360,000 compounds, 1% hits; further: 0% is about no effect
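Tetracycline-induced HEK293 TREx D1 cells, force-coupled to calcium signalling, were dye-loaded with a no-wash calcium kit. Compound was pin-added after a 10 s baseline. Fluorescence was read kinetically at 1 cycle/s for 180 s, with calcium rises flagged as agonism.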
TRHR ag: qHTS for Small Molecule Agonists and Allosteric Enhancers of Human TRH Receptor: Primary Screen for Agonists; TRHR cells, calcium flux fluo-8, FDSS agonist mode; activation, % at 2 µM; Thyrotropin-releasing hormone receptor (Homo sapiens), P34981; 360,000 compounds, 0.18% hits; AID 493084, 2011; further: 0% is about no effect
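TRHR-expressing cells, plated overnight in medium with 10% serum, were loaded with fluo-8 calcium dye at room temperature. After a 10 s baseline, library compound was pin-added and calcium release was recorded kinetically (ex 480/em 530) as agonist response.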
D1 potentiator: Potentiators of Human D1 Dopamine Receptor: qHTS; HEK293 TREx D1 cells, calcium flux, dopamine EC20 potentiation; D(1A) dopamine receptor (Homo sapiens), P21728; potentiation, % at 10 µM; AID 504651, 2011; 360,000 compounds, 0.036% hits; in the data active means potentiation above about 30%; further: 0% is about no effect
* marks the source's active call; other numbers are inactive results; · = no result shown; ! = a repeat was not active. Unless noted, no stated cut-off is given here; in the data, active means activation above about 30%; inactive means the rest.

SMILES	D1 antag	TRHR PAM	Glioma ERSR ind	D1 ag	TRHR ag	D1 potentiator
CCOC(=O)c1sc(Nc2cccc(Cl)c2)nc1C	11.2	1.3	6.6%	1.6	0.8	4.8
Cc1nc2cc(NC(=O)[C@@H]3C[C@@H](Sc4ccccn4)CN3Cc3cccc(F)c3)ccc2s1	·	·	-3.6%	·	·	·
CCn1c(SCC(=O)N/N=C/C=C\c2ccccc2[N+](=O)[O-])nnc1-c1ccccc1	-57.0*	-6.2	-1.0%	-1.4	-0.6	-0.7
O=C(NCC1Cc2cccc(-c3cccnc3)c2O1)c1ccc2cc[nH]c2c1 (configuration not stated)	·	·	-0.5%	·	·	·
Cc1ccc(S(=O)(=O)N2CCCCC2)cc1C(=O)Nc1ccc(N2CCOCC2)cc1	-11.3	-1.4	-1.4%	2.8	0.3	-7.1
CSCC[C@H](NC(=O)[C@H](Cc1ccc(OS(=O)(=O)O)cc1)NC(=O)[C@@H](N)CC(=O)O)C(=O)NCC(=O)N[C@@H](Cc1c[nH]c2ccccc12)C(=O)N[C@@H](CCSC)C(=O)N[C@@H](CC(=O)O)C(=O)N[C@@H](Cc1ccccc1)C(N)=O	·	·	-0.5%	·	·	·
O=C(COc1ccc(N2C(=O)c3ccccc3C2=O)cc1)c1ccccc1	-32.1*	-3.9	-2.7%	1.1	0.5	-8.1
Cc1nc2c(-c3ccccc3)c(C)nn2c(C)c1CCC(=O)NCc1ccco1	-42.6*	1.9	-3.0%	0.2	-1.0	-15.9
CN(Cc1cccs1)C(=O)C1CC(=O)N(Cc2ccccc2)C1 (configuration not stated)	-54.0*	8.1	-2.8%	2.6	0.4	-5.9
Cc1csc2ncc(C(=O)N3CCCc4ccccc43)c(=O)n12	15.6	-0.1	2.1%	-0.2	0.0	3.5
NS(=O)(=O)c1ccc(CCNc2ncnc3c2cnn3-c2cccc(Cl)c2)cc1	-63.7*	1.8	-1.8%	-0.1	-0.1	-4.0
O=C(Cc1cccs1)Nc1ccc(Cl)c(S(=O)(=O)N2CCOCC2)c1	-33.4*	-1.3	-2.4%	15.3	0.4	1.2
Cc1ccc(S(=O)(=O)N2CCC(=O)N(CCOC(=O)Nc3cccc(Cl)c3)CC2)cc1	-31.0*	-5.4	-2.8%	2.9	-0.2	-5.0
CCC(C)(C)c1ccc(OCC(=O)Nc2ccncc2)cc1	-16.5	1.6	-1.9%	44.8*	-0.2	-11.4
CCCc1ccc(C(C)NC(=S)NCc2ccc(F)cc2)cc1 (configuration not stated)	-1.2	-3.0	9.8%	79.5*	9.1	-4.9
CC1(C)CC(=O)C(C(=O)c2ccccc2)C(=O)C1Cl (configuration not stated)	9.9	3.4	-2.2%	5.0	-0.1	-3.2
COC(=O)c1sccc1S(=O)(=O)N(CC(=O)NCc1ccccc1)c1ccccc1	-0.1	3.4	-1.1%	0.3	-0.7	-4.7
CCCS(=O)(=O)N1CCCC(C(=O)N2CCN(C(=O)OCC)CC2)C1 (configuration not stated)	0.5	-4.9	-5.6%	1.4	0.2	0.7
S=C(NCc1cccnc1)Nc1ccc(Cl)c(Cl)c1	-45.6*	-13.7	8.1%	27.8	2.9	-4.2
CC1CCN(c2oc(-c3ccc(OCc4ccccc4Cl)cc3)nc2C#N)CC1	·	·	-3.8%	·	·	·
CCOC(=O)N1CCN(C(=O)CSc2ccc3nnc(CCNC(=O)c4ccc(OC)cc4)n3n2)CC1	-22.3	-0.7	-0.9%	4.5	0.5	-0.7
O=S(=O)(NCCc1c[nH]c2ccccc12)c1ccccc1	-36.3*	-5.2	-6.2%	19.8	0.0	-5.9
CC1CCN(C(=O)c2cc3c(=O)n(C)c4ccccc4c3s2)CC1	-30.8*	11.4	-0.1%	1.8	-0.6	-2.3
CC(/C=C/C(=O)c1ccc(C)cc1)=C\c1ccccc1	-13.5	-1.3	-1.9%	2.8	0.3	-2.4
CCN1CCC(N(Cc2cccc(OC)c2)C(=O)Nc2cccc(C(F)(F)F)c2)CC1	-4.1	0.9	-2.2%	27.0	0.7	-0.9
SMILES	D1 antag	TRHR PAM	Glioma ERSR ind	D1 ag	TRHR ag	D1 potentiator
Cc1ccc(CN2CCN(CC(=O)NC(C)c3ccc4c(c3)OCCO4)C2=O)cc1 (configuration not stated)	-11.1	-6.3	-1.9%	44.4*	0.2	·
CCN1CCC(N(Cc2ccc(F)cc2)C(=O)Nc2cccc(C(F)(F)F)c2)CC1	-24.6	2.6	-5.6%	100.2*	3.1	0.0
CCc1ccc(OCC(=O)NNC(=O)c2cc(S(=O)(=O)N3CCOCC3)ccc2N2CCCC2)cc1	-5.1	-2.3	-4.4%	1.3	-0.4	-3.5
CCOC(=O)c1nnn2c1nc(N1CCCCC1)c1ccccc12	-42.2*	-5.9	-0.3%	-1.1	0.1	6.5
COC(=O)NC(/C(C(=O)OC)=C(\C)NCc1ccccc1)c1cccc(C)c1 (configuration not stated)	·	·	-3.0%	·	·	·
O=C(NC1CCCC1)C(c1ccncc1)N(C(=O)Cc1cccs1)c1ccccc1 (configuration not stated)	15.8	-10.2	-8.4%	1.4	-0.1	5.6
Cc1cccc(NC(=O)c2ccc(CN3CCN(Cc4ccccc4)CC3)cc2)c1	-37.4*	-0.1	-3.9%	14.1	0.9	-8.8
Cc1cc(C)c(Cn2c3ccccc3c3cnn(CC(=O)NCc4ccc(Cl)cc4)c(=O)c32)c(C)c1	6.8	12.8	-1.3%	4.2	0.4	-2.1
O=C(Oc1cc(=O)oc2c1c(=O)n1c3c(cccc23)CC1)c1ccccc1	-38.2*	-1.0	-1.7%	4.0	-1.0	7.0
O=[N+]([O-])c1ccc(CNc2ccc(Cl)cc2)s1	-37.3*	-1.6	-2.6%	5.1	0.2	-9.1
O=S(=O)(c1ccccc1)C1CON(Cc2ccccc2)C1c1ccccc1 (configuration not stated)	-9.1	14.4	-4.2%	1.9	0.8	-3.2
CCC1Cc2c(nc(N)c3c(N)nc(N4CCCCC4)c(C#N)c23)O1 (configuration not stated)	-30.9*	-13.8	-5.4%	0.3	0.2	-5.0
CCOC(=O)N1CCN(CC(O)COCc2ccccc2)CC1 (configuration not stated)	17.5	4.4	-2.5%	1.6	-0.4	5.0
O=[N+]([O-])c1ccc(S(=O)(=O)N2CCN(C3CCN(Cc4ccccc4)CC3)CC2)cc1	0.4	-8.1	-7.0%	5.7	0.2	-8.2
COc1ccc(C(=O)O)cc1S(=O)(=O)Nc1cccc(C)c1	11.5	-6.3	-4.3%	1.2	1.1	3.5
COc1ccc(-c2nnnn2C)cc1S(=O)(=O)NCc1ccccc1	-55.3*	-1.9	-0.8%	2.8	0.2	0.3
COc1cc2ccccc2cc1C(=O)Nc1ccc2oc(-c3ccc(F)cc3Cl)nc2c1	3.5	4.4	-5.2%	-1.8	0.5	0.8
